An excerpt weighted towards active compounds, which were near 0.36% of everything screened.
Pol III holo inh = blocks replication by bacterial DNA polymerase III holoenzyme. reconstituted DNA polymerase III holoenzyme replication, biochemical. Potency, µM (series often up to 57.1 µM), for inactives: top-dose activity change, negative = inhibition. actives 0.25% (n = 71,000); also: potency is read from the fitted curve at half-maximal effect; % is scaled to controls: 0 for no effect and ±100 for the full control effect
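Reconstituted *E. coli* holoenzyme (0.35 nM Pol III, 1 nM beta, 154 nM SSB, 2 nM primase) was preincubated with compound for 15 min at RT. Synthesis on 1.4 nM ssM13Gori ran 35 min, then was stopped with PicoGreen/EDTA and read as dsDNA fluorescence.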
BRCT inh red = inhibitors of human BRCA1 BRCT-phosphoprotein interaction (red fluorophore) | Potency, µM (series often up to 76.9 µM), inactives show at the highest dose activity change, negative = inhibition, usual class: inhibitors | AID 892 | P38398 | actives 0.03% (n = 75,000) | BRCT-phosphopeptide binding, red fluorescence polarization; also: % is scaled to controls: 0 for no effect and ±100 for the full control effect
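Fluorescence polarization: 100 nM His-tagged BRCA1 BRCT with 100 nM TAMRA-labelled phospho-BACH1 decapeptide, phosphate buffer pH 7.3 with 150 mM NaCl, DTT, 0.01% Tween 20; 12 min RT. Binding inhibition seen as FP decrease.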
YjeE inh = YjeE (TsaE) inhibition, E. coli. purified YjeE enzyme, qHTS inhibition assay. Potency, µM. actives 0.05% (n = 71,000)
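Fluorescence polarization of a BODIPY Texas Red–ADP probe (2 uM) bound to purified YjeE (10 uM) was read after 15 min room-temperature incubation with compounds. Loss of polarization marks inhibitors; ADP serves as titrated control.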
BRCT PPI green = BRCA1 BRCT-phosphoprotein interaction inhibition; P38398; BRCA1 BRCT-phosphopeptide binding, green fluorescence polarization; Potency, µM (series often up to 76.9 µM), without a hit: at the highest dose activity change, negative = inhibition, actives largely listed as inhibitors; actives 0.05% (n = 75,000); AID 875;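 also: potency is read from the fitted curve at half-maximal effect; plate controls were peptide without protein for full effect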
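Fluorescence polarization: His-tagged BRCT (~35 kDa BRCA1 C-terminus, 250 nM) bound to 100 nM fluorescein-labeled phosphorylated 10-aa BACH1 peptide, pH 7.3 phosphate buffer with DTT and Tween 20. Compounds incubated 12 min at room temperature; inhibition read as lowered polarization.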
USP2a inhib = blocks human ubiquitin-specific protease USP2a. O75604. USP2a enzymatic assay, qHTS inhibition. Potency, µM (series often up to 38.3 µM), inactives show at the top dose activity change, negative = inhibition, usual class: inhibitors. actives 0.1% (n = 60,000). AID 927; also: potency is read from the fitted curve at half-maximal effect; nearly all actives have a fitted effect of over 60% in size
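USP2 core (20 nM final) was preincubated with compound for 30 min at RT in 20 mM Tris-HCl pH 8.0, 2 mM CaCl2, 2 mM beta-mercaptoethanol; Ub-PLA2 (20 nM) plus NBD C6-HPC (20 uM) then added, fluorescence read after 2.5 h.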
The depositor's hits bear a star; i = inactive; ? = inconclusive; . = no result given; ! = a repeat was not active; [ ] = another dose, or the depositor's remark. Calls follow the shape of the dose curve; as a rule, active = well fitted curve in the direction sought with a large enough effect; inconclusive = small, poorly fitted or top-dose-only effect, or another doubt; inactive = no such curve, though single readings can be large; an effect the other way counts as inactive or inconclusive.

SMILES | Pol III holo inh | BRCT inh red | YjeE inh | BRCT PPI green | USP2a inhib
O=C(O)[C@@H]1[C@H](C(=O)O)[C@]2(Cl)C(Cl)=C(Cl)[C@@]1(Cl)C2(Cl)Cl | 2µM* | -3%[15.4 µM] | i | -5%[15.4 µM] | .
CC(=O)[O-].CC(=O)[O-].O.O.[Cd+2] | 0.25µM* | 0% | ? | 0% | .
C[C@@H]1[C@@H]2Cc3ccc(O)cc3[C@@]1(C)CCN2CC1CC1 | -8% | 1% | i | -2% | 0%
O=C1CN=C(c2cccs2)c2c(sc3c2CCCC3)N1 | -5% | -1% | i | 0% | 6.3µM*
NC(=O)CN1CCCC1=O | -7%[25.6 µM] | -1% | i | -1%[3.08 µM] | -9%
CC1=NCCc2c1[nH]c1cc(O)ccc21 | -4% | 2% | i | 32µM*! | 64%
O=C(O)c1ccccc1-c1c2cc(Br)c(=O)cc-2oc2[c]([Hg])c(O)c(Br)cc12 | i | 1.6µM* | i | 0.79µM* | 55%
O=[N+]([O-])c1cc(C(F)(F)F)cc([N+](=O)[O-])c1Cl | -7% | 0% | i | -1% | .
O=C1C=CC(=O)c2c(O)cccc21 | . | ? | . | -7%[3.08 µM] | 13µM*
COC(=O)c1c(C)[nH]c(C(=O)C(Cc2ccccc2)N(C)C)c1C (stereo not drawn) | 3% | -1% | i | -1% | -1%
CC[n+]1c(-c2ccccc2)c2cc(N)ccc2c2ccc(N)cc21 | 2µM* | ? | 79µM* | ? | -6%
c1cc2cc(c1)C[n+]1ccc(c3ccccc31)NCc1ccc(cc1)CNc1cc[n+](c3ccccc13)C2 | 32µM* | -2% | i | 7% | .
CN(C)[C@@H]1C(=O)C(C(N)=O)=C(O)[C@]2(O)C(=O)C3=C(O)c4c(O)cccc4[C@](C)(O)[C@H]3C[C@@H]12 | 3.2µM* | ? | i | ? | .
CCC(C)C(=O)c1c(O)c(C)c2oc3c(C)c(O)c(C(=O)C(C)CC)c(O)c3c2c1O (stereo not drawn) | . | 0% | . | -2% | 17%
CN(N=O)c1ccc(O)c(O)c1 | 0.4µM* | 6.3µM* | i | 10µM* | 13µM*
ClC1C(Cl)C(Cl)C(Cl)C(Cl)C1Cl (stereo not drawn) | . | 0% | . | -1%[3.08 µM] | -11%
NC(=O)CI | -9% | -2% | i | -3% | 25µM*
O=S1OCC2C(CO1)C1(Cl)C(Cl)=C(Cl)C2(Cl)C1(Cl)Cl (stereo not drawn) | 4% | 2% | i | -2% | -8%
C=CCn1c(O)c(C(CC)=Nc2ccc(N(CC)CC)cc2)c(=O)[nH]c1=O | -7% | -1% | i | -1% | 7%
Cc1cc(Cl)ccc1OC(C)C(=O)O (stereo not drawn) | -4% | -3% | i | -3% | -2%
O=C1C=Cc2ccccc2C1=O | . | -1% | . | -1% | .
[O]=[Cr](=[O])([OH])[O][Cr](=[O])(=[O])[OH] | 5µM*! | -3% | i | -3% | .
O=C(c1cccs1)N1C2CCC1CC(O)(c1cccnc1)C2 (stereo not drawn) | -5% | -1% | i | 1% | -6%
N#CSCSC#N | -8% | -1% | i | -2% | .
CC1=NN(c2ccccc2)C(=O)[C@@H]1N=Nc1ccc([As](=O)(O)O)c(O)c1 | -13%[11.4 µM] | 0%[15.4 µM] | i | 4%[15.4 µM] | .
Cl.Cl.Cl.Cl.Cl.Cl.N.N.N.N.NNNNN.NNNNN.O.O.[Ru].[Ru].[Ru] | ? | 1% | 79µM* | -2% | .
N[C@@H](Cc1cc(O)c(O)cc1O)C(=O)O | 0.4µM* | ? | i | ? | 6.3µM*
CCOC(=O)c1ccc2[nH]c(-c3ccc(S(=O)(=O)F)cc3)cc(=O)c2c1 | -17%[11.4 µM] | 1%[15.4 µM] | i | 0%[15.4 µM] | .

Screening results from PubChem.
